Measurements reported in PubChem BioAssay (Tox21).
Inconclusive results are not listed. Some compounds were tested as several samples or in several runs, with calls that do not always agree. Active and inactive are the calls of the source. Unless noted, calls come from the whole dose curve; as a rule, active = well fitted curve in the direction sought with a large enough effect in the repeat runs; inconclusive = weak or mixed curves; inactive = no such curve, though single readings can be large; an effect the other way counts as inactive or inconclusive.

Key:
[1] = molecular target: Progesterone receptor (Homo sapiens) (UniProt P06401); test: qHTS assay to identify small molecule agonists of the progesterone receptor (PR) signaling pathway (AID 1346784; calls by dose curve; note: nearly all actives have a fitted effect of over 30% in size)
Outline: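 PR-UAS-bla HEK 293T cells (beta-lactamase reporter under UAS) in 2% charcoal-stripped FBS, dosed with 23 nL compound after 6 hr, incubated 16hr at 37C. LiveBLAzer B/G FRET substrate added, fluorescence read after 2 hours.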

[2] = qHTS assay to identify small molecule antagonists of the progesterone receptor (PR) signaling pathway - cell viability counter screen (AID 1346798); note: series mostly up to about 92 µM; nearly all actives have a fitted effect of over 50% in size
Outline: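 PR-UAS-bla HEK293T cells, 3,000/well in 2% charcoal-stripped FBS medium, dosed with compounds plus R5020 agonist and incubated 16 h at 37C. Viability then measured in the same wells by CellTiter-Glo luminescence after 30 min at RT.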

[3] = qHTS assay to identify small molecule antagonists of the TGF-beta/Smad signaling pathway - cell viability counter screen (AID 1346824); note: nearly all actives have a fitted effect of over 50% in size; note: potency is the fitted concentration of half-maximal effect
Outline: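 Cytotoxicity counter-screen run in the same wells as the beta-lactamase Smad reporter read: CellTiter-Glo luminescence after 30 min at room temperature. HEK 293T SBE-bla cells had 5 hr compound exposure at 37 C with TGF-beta1 (0.25 ng/mL stock).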

[4] = qHTS assay to identify small molecule agonists of the TGF-beta/Smad signaling pathway - cell viability counter screen (AID 1346829); note: nearly all actives have a fitted effect of over 45% in size; note: potency is the fitted concentration of half-maximal effect
Outline: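 Cytotoxicity counter screen: CellTiter-Glo luminescence (30 min, room temperature) measured in the SBE-bla HEK 293T reporter wells after 5 hr compound treatment at 37 C and the 2 hr substrate step.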

[5] = qHTS assay to identify small molecule agonists of the TGF-beta/Smad signaling pathway (AID 1346859; active = well fitted activation curve with a large enough effect in the signal ratio in the repeat runs, not every such curve was filed as active; the % refers to the signal ratio; note: series mostly up to about 77 µM)
Outline: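 SBE-bla HEK293T cells plated overnight, then compound exposure for 5 h at 37 C. Beta-lactamase reporter read with LiveBLAzer B/G FRET substrate after 2 h at room temperature, fluorescence at 405 nm excitation, 460/530 nm emission.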

[6] = molecular target: Thyrotropin-releasing hormone receptor (Homo sapiens) (UniProt P34981); test: qHTS assay to identify small molecule agonists of the thyrotropin-releasing hormone receptor (TRHR) signaling pathway (AID 1346891; calls by dose curve; note: potency is the fitted concentration of half-maximal effect; for activation: series mostly up to about 58 µM)
Outline: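 HEK293 cells expressing TRHR plated 18 h at 37 C/5% CO2, calcium dye-loaded 2 h at 37 C, then compound added (agonist mode); kinetic calcium fluorescence read 3 min at 1 s intervals; 15 concentrations in triplicate.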

[7] = Human pregnane X receptor (PXR) small molecule agonists, qHTS cell viability counter screen (AID 1346977); note: nearly all actives have a fitted effect of over 50% in size; note: potency is the fitted concentration of half-maximal effect
Outline: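 PXR-Luc HepG2 cells (2,000/well, 5% charcoal-stripped FBS) preincubated 5 hr, then exposed to compounds 24 hr at 37 C. Viability read in the same wells by CellTiter-Fluor fluorescence, reagent added at 23 hr, 1 hr incubation.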

[8] = molecular target: Thyrotropin-releasing hormone receptor (Homo sapiens) (UniProt P34981); test: qHTS assay to identify small molecule antagonists of the thyrotropin-releasing hormone receptor (TRHR) signaling pathway (AID 1346877; active = well fitted inhibition curve with a large enough effect in the repeat runs, not every such curve was filed as active; note: potency is the fitted concentration of half-maximal effect)
Outline: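 Calcium signal in dye-loaded TRHR/HEK293 cells; compounds added 5 min before TRH (1 nM final); fluorescence monitored 3 min at 1 s steps.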

[9] = qHTS assay to identify small molecule agonists of the progesterone receptor (PR) signaling pathway - cell viability counter screen (AID 1346799; calls by dose curve; note: nearly all actives have a fitted effect of over 45% in size; note: potency is the fitted concentration of half-maximal effect)
Outline: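 Counter screen in the PR-UAS-bla HEK293T wells (2% charcoal-stripped FBS, 16 h compound exposure at 37 C) after the bla read. CellTiter-Glo added, 30 min at room temperature, luminescence read as cell viability.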

[10] = molecular target: Progesterone receptor (Homo sapiens) (UniProt P06401); test: qHTS assay to identify small molecule antagonists of the progesterone receptor (PR) signaling pathway (AID 1346795; active = well fitted inhibition curve with a large enough effect in the signal ratio in the repeat runs, not every such curve was filed as active; the % refers to the signal ratio)
Outline: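 PR-UAS-bla HEK293T cells with beta-lactamase reporter under UAS control, in 2% charcoal-stripped FBS, treated with compounds plus 1 nM promegestone (R5020, final) for 16 hr at 37C. Read-out: FRET beta-lactamase substrate fluorescence after 2 hr at room temperature.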

Measured: Potency
% is set by controls: 0 for no effect and ±100 for the full control effect.

Chain of Thyrotropin-releasing hormone receptor (Homo sapiens) (P34981 whole entry, looked up): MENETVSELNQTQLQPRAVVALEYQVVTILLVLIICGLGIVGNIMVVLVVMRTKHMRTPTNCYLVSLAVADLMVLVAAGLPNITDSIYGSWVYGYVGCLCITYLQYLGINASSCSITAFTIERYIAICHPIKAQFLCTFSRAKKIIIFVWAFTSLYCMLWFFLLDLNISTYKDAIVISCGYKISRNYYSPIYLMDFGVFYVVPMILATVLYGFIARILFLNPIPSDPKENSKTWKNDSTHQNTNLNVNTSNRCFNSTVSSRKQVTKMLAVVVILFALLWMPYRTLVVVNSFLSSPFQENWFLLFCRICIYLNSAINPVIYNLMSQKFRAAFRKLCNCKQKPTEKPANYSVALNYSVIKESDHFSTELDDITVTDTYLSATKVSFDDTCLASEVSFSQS
Chain of Progesterone receptor (Homo sapiens) (P06401 whole entry, looked up): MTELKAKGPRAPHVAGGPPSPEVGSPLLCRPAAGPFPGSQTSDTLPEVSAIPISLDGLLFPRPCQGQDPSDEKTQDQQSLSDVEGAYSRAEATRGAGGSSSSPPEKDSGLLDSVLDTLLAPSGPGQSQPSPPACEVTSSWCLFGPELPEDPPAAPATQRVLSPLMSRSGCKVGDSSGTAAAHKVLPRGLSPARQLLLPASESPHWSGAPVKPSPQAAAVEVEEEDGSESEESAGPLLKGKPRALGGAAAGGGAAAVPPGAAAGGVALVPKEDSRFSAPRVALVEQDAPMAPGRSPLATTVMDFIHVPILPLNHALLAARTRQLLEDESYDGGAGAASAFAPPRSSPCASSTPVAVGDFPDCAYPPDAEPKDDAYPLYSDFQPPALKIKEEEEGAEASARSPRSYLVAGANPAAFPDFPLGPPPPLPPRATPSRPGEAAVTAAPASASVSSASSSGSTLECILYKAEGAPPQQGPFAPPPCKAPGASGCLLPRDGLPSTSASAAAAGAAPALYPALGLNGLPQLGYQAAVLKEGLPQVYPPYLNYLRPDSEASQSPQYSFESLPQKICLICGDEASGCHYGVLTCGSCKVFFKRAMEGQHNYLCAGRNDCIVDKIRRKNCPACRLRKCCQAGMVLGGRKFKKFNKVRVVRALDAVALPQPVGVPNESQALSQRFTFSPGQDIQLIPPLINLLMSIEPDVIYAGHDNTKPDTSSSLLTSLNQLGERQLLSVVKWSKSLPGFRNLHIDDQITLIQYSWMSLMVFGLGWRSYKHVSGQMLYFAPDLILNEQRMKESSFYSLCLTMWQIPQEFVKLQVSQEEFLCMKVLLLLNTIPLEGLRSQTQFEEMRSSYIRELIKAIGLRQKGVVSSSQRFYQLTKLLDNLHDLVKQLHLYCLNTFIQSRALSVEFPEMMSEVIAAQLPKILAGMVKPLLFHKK

C1=CC2C3C=CC(C3)C2C1 (configuration not stated)
active: [6] 34.1 µM
not listed: [8] | [9] | [10]
inactive: all other assays above

CC/C(=C(\c1ccccc1)c1ccc(OCCN(C)C)cc1)c1ccccc1
12.1 µM (active) and inactive: [8]
inactive: [1] | [5]
15.6 µM (active) and inactive: [6]
active: [7] 25.1 µM [middle of 5 runs]
55.3 µM (active) and inactive: [4]

CN[C@H]1CC[C@@H](c2ccc(Cl)c(Cl)c2)c2ccccc21
active: [7] 29.8 µM
inactive: [1] | [9] | [3] | [5]

CC(=O)CCC(=O)O
inactive: [2] | [9] | [3] | [4] | [5] | [7]

CCN(Cc1c(F)cccc1Cl)c1c([N+](=O)[O-])cc(C(F)(F)F)cc1[N+](=O)[O-]
active: [9] 8.63 µM
not listed: [2] | [10]
inactive: all other assays above

O=C(Nc1ncc([N+](=O)[O-])s1)c1cccs1
active: [3] 10.7 µM | [4] 15.1 µM | [7] 23.7 µM
not listed: [2] | [10]
inactive: all other assays above

NC(=O)c1cccnc1
inactive: [1] | [10] | [3] | [4] | [5] | [7]

COc1ccc(OC(F)(F)F)cc1CN[C@H]1CCCN[C@H]1c1ccccc1
inactive: [1] | [3] | [4]
active: [9] 24.3 µM | [7] 54.5 µM

O=C1O[C@H]([C@@H](O)CO)C(O)=C1O
inactive: [1] | [10] | [3] | [4] | [5] | [7]
